Screens: PubChem, National Center for Advancing Translational Sciences (NCATS)
In the library only some 0.71% were active in any assay of this set; here they are far more common.
USP1-UAF1 inh: blocks the human USP1/UAF1 deubiquitinase complex. Potency, µM (series often up to 57.1 µM), for inactives: at the top dose activity change, negative = inhibition, most hits filed as inhibitors. 390,000 compounds, 0.23% hits. recombinant USP1/UAF1, Ub-Rhodamine cleavage fluorescence. O94782; note: potency is the fitted concentration of half-maximal effect; nearly all actives have a fitted effect of over 60% in size
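1 nM enzyme complex + cpd, 15 min RT; start with Ub-Rho 150nM final; kinetic fluorescence ex 480/em 540, 6 reads q60 s. Buffer 50mM HEPES pH 7.8, 0.5mM EDTA, 0.1 mg/ml BSA, 1mM TCEP, 0.01% Tween-20.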
FBPA coupling cs: inhibits coupling enzyme system, counter-screen for aldolase hits | 290,000 compounds, 0.67% hits | coupling enzyme system counterscreen, AmpLite Red fluorescence | activity change, negative = inhibition, % at 58.2 µM, hits read low; in the data active = activity change below about -30%
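Counterscreen of the coupled detection system alone, without aldolase: glyceraldehyde-3-phosphate coupling enzymes plus AmpLite Red readout. Compounds at 57.5 uM final, 10 min RT preincubation, 20 min RT reaction, fluorescence 525/598 nm.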
USP2a inh: USP2a (human) protease inhibition. O75604. USP2 core, Ub-CHOP2 coupled fluorogenic reporter, 485/531. Potency, µM (doses to about 38.3 µM), for inactives: at the highest dose activity change, negative = inhibition, usual class: inhibitors. 330,000 compounds, 0.01% hits. AID 463254;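 note: potency is the fitted concentration of half-maximal effect; plate controls were DMSO wells for no effect and full inhibition by NEM control for full effect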
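USP2 core (10nM final) preincubated 30min RT with compound in 20mM Tris-HCl pH 8.0, 2mM CaCl2, 2mM beta-mercaptoethanol, 0.05% CHAPS; 25nM Ub-CHOP2 plus 25nM reporter substrate added, fluorescence (Ex485/Em531) read after 60min.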
GALK inh: blocks human galactokinase activity; P51570; Purified GALK, Kinase-Glo residual ATP luminescence; Potency, µM (series often up to 57.5 µM), inactives show top-dose activity change, negative = inhibition, most hits filed as inhibitors; 270,000 compounds, 0.007% hits; note: potency is the fitted concentration of half-maximal effect
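The enzyme phosphorylates galactose (100 uM) using ATP (35 uM); inhibition is detected as higher residual ATP, quantified by bioluminescence after 1 h reaction at room temperature, pH 8.0.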
PI4K2A inh: PI4K2A (human) kinase inhibition; purified PI4K2A, ADP-Glo luminescence, 1 h; hits give low values; activity change, negative = inhibition, % at 76.9 µM; 420,000 compounds, 0.13% hits; AID 1346378; in the data active = activity change below about -50%; inconclusive = mostly about -30% to -49%;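 note: -100% = wells without enzyme as full effect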
Target sequence (Q9BTU6 whole entry, looked up): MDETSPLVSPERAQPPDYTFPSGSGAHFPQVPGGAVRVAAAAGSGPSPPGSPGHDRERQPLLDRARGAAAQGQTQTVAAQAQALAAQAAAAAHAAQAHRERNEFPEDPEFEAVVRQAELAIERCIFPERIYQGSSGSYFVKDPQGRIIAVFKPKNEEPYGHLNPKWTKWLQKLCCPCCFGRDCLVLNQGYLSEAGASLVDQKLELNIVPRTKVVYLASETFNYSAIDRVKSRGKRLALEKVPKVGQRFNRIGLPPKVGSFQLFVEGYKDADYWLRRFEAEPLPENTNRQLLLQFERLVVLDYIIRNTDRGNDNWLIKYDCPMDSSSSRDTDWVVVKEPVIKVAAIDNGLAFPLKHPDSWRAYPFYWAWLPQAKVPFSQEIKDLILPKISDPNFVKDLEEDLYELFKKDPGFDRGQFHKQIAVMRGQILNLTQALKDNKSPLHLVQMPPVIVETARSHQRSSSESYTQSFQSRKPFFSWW
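In this quantitative HTS, ADP production by PI4K2A was quantified luminescently after 1 h at ambient temperature; 100 microM adenosine served as plate-quality control.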
Eya2 inh: inhibitors of human Eya2 phosphatase activity | recombinant Eya2, OMFP fluorescence dephosphorylation (OMFP is methylfluorescein phosphate) | Potency, µM (series often up to 76.9 µM), inactives show top-dose activity, negative = inhibition, most hits filed as inhibitors | 330,000 compounds, 0.006% hits | AID 488837; note: potency is the fitted concentration of half-maximal effect
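Eya2 protein (added as 0.2 uM solution) was preincubated with compound for 10 min at ambient temperature in 50 mM HEPES pH 7.5, 50 mM NaCl, 5 uM MgCl2, 0.05% BSA, 1 mM DTT. OMFP (added at 50 uM) then reacted 10 min; fluorescence read at 485/525 nm.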
Starred values were filed as active, the others as inactive; i = inactive; ? = inconclusive; nt = no result given. Unless noted, calls come from the whole dose curve; as a rule, active = well fitted curve in the direction sought with a large enough effect; inconclusive = small, poorly fitted or top-dose-only effect, or another doubt; inactive = no such curve, though single readings can be large; an effect the other way counts as inactive or inconclusive. Unless noted, % is set by controls: 0 for no effect and ±100 for the full control effect.

SMILES	USP1-UAF1 inh	FBPA coupling cs	USP2a inh	GALK inh	PI4K2A inh	Eya2 inh
CCCC[n+]1ccn(C2=C([O-])c3ccccc3C(=O)/C2=N\S(=O)(=O)c2ccc(Cl)cc2)c1	?	-45*	1%	-4%	-2	5%
CNCCc1cnc(CCC(c2ccccc2)c2ccccc2)[nH]1	nt	nt	nt	nt	-4	0%
COC(=O)C/C=C/[C@@H](C)[C@H](O)c1ccccc1Br	nt	-2	nt	nt	nt	nt
O=C(NNc1cc(N2CCOCC2)nc(N2CCOCC2)n1)c1ccc([N+](=O)[O-])cc1	32µM*	-54*	-4%	?	?	-11%
COC(=O)CCC(=O)OC1(C)C(=O)C=C2C=C(C3CC3)N(c3ccc(OC)cc3)C=C2C1=O (centres undefined)	nt	-41*	nt	nt	nt	nt
CCN1CC=C2C(C#N)=C(N)C(C#N)(C#N)C(CCc3ccccc3)C2C1 (centres undefined)	22µM*	-4	?	2%	2	18%
Oc1ccccc1C1Nc2cccc3cccc(c23)N1	-24%	-34*	0%	-1%	0	-7%
Cc1ccc(-c2cc3c(nn2)-c2ccccc2C3=O)cc1	-19%	-5	4%	17%	-63*	-14%
CC1(C)CC(=O)C=C(Nc2ccccc2NC(=O)c2cc(Cl)ccc2F)C1	nt	nt	nt	nt	3	nt
CN1Cc2cc(C(=O)N3CCC(C4CCNCC4)CC3)ccc2NC(CC(=O)O)C1=O (centres undefined)	nt	nt	nt	nt	-2	nt
CCCc1cc(=O)oc2cc(C)cc(OCC(=O)NC(Cc3c[nH]c4ccc(O)cc34)C(=O)O)c12 (centres undefined)	-23%	1	-1%	nt	-18	2%
COc1ccc(CNc2ncncc2-c2ccoc2)c(OC)c1	nt	0	nt	nt	nt	nt
Cc1cccc(NC(=O)c2ccc(-n3cccn3)c([N+](=O)[O-])c2)c1	-25%	-33*	1%	0%	-12	-2%
Cc1ncc(C(O)c2ccc(N(C)C)cc2)n1Cc1ccccc1 (centres undefined)	-17%	nt	nt	nt	3	nt
O=C(O)c1ccc(N=Cc2c(O)ccc3ccccc23)cc1	-27%	-36*	0%	-3%	-1	-10%
Cc1ccc(N2C(=O)c3cccc4c([N+](=O)[O-])ccc(c34)C2=O)c2cccnc12	-6%	0	10%	-4%	3	5%
S=c1[nH]c2ccc3ccccc3c2[nH]1	-5%	-2	3%	2%	-1	-3%
Cc1ccc(C(=O)Nc2ccc(C(=O)N3CCCCC3)cc2)o1	-4%	nt	1%	18%	-53*	8%
NC(=O)c1c(NC(=O)c2ccccc2)sc2c1CCN(Cc1ccccc1)C2	8.9µM*	2	4%	nt	-4	-14%
COc1ccc(CNc2nc(-c3ccc(C(=O)N(C)C)cc3)nc3ccccc23)c(OC)c1	nt	-13	nt	nt	nt	nt
CC(C)OC(=O)c1c2c(n3ccccc13)C(=O)c1ccccc1C2=O	28µM*	-12	8%	-2%	-1	3%
COc1ccc(-n2nc3cc(C)c(N)c(Br)c3n2)cc1	-19%	-50*	1%	1%	-1	-14%
Nc1ccc(C(=O)O)c(O)c1	-20%	-6	11%	-1%	1	-10%
CC(C)=CCC[C@@](C)(O)[C@H]1CC=C(C)CC1	nt	nt	nt	nt	4	nt
COc1ccc(OC)c(/C=C2\Oc3cc(OCC(=O)N4CCC[C@H]4C(=O)O)ccc3C2=O)c1	-22%	1	-1%	nt	-9	-10%
SMILES	USP1-UAF1 inh	FBPA coupling cs	USP2a inh	GALK inh	PI4K2A inh	Eya2 inh
CCSC1=C(C#N)C(c2ccccc2OC)CC(=O)N1 (centres undefined)	-9%	0	3%	1%	-65*	-22%
COc1ccc(NC(=O)CSc2nc(-c3ccccc3)[nH]c2-c2ccccc2)cc1OC	7%	nt	nt	nt	-3	nt
COc1cccc(C(C[N+](=O)[O-])c2c(C)[nH]n(-c3ccccc3)c2=O)c1 (centres undefined)	-17%	-44*	0%	-19%	1	-5%
C=CCn1c(N)c(C(=O)OCCC)c2nc3ccccc3nc21	-21%	-3	-1%	1%	2	-7%
O=C1CC2(CCCC2)CC(=O)N1	nt	nt	nt	nt	-3	nt
COc1cc(/C=C(\C#N)C(=O)c2c[nH]c3ccccc23)cc(OC)c1O	28µM*	-14	3%	-1%	-3	14%
Cc1ccc(S(=O)(=O)N[C@H]2COC(=O)[C@H](C)COC(=O)[C@H](C)NC(=O)C/C=C\[C@H]2C)cc1	nt	3	nt	nt	nt	nt
COc1ccc2c(c1)C(=O)[C@H](OC(=O)NCc1ccco1)[C@@H](c1ccc(OC)c(Br)c1)O2	nt	-4	nt	nt	nt	nt
CC(=O)Oc1ccc2c(c1)O/C(=C\c1ccncc1)C2=O	28µM*	1	?	0%	-12	-13%
CN(C)N1C(N)=C(C#N)C(c2cccs2)C2=C1CC(C)(C)CC2=O (centres undefined)	?	-46*	1%	0%	4	-3%
CCCOc1cc(N(CC)CC)ccc1/C=C(/C#N)c1nc2ccc(C)cc2[nH]1	66%	1	11%	2%	-2	35%
O=C1C(NS(=O)(=O)c2cccs2)=C(N2CCN(c3ccccc3)CC2)C(=O)c2ccccc21	?	-33*	2%	1%	-4	-21%
CO[C@H]1C[C@@H]2C[C@H](O)C[C@@H](CC(=O)O[C@@H](/C=C\CC(C)C)C[C@@H]3CC[C@H](C)[C@@H](C1)O3)O2	nt	6	nt	nt	nt	nt
CCc1ccc(S(=O)(=O)/N=C2\C=C(Nc3ccc(O)cc3)C(=O)c3ccccc32)cc1	10µM*	-35*	-2%	6%	?	0%
COC(=O)C[C@H]1c2ccccc2C2=C(C[C@@H](C)[C@H]3C(=O)NC(=O)[C@@H]23)N1C(=O)OC	nt	1	nt	nt	nt	nt
CCOc1ccc(N=C2NC(=O)S/C2=C\c2ccc(N(C)C)cc2)cc1	28µM*	-2	6%	-2%	4	15%
O=C(O)c1cccc(N2C(=O)c3cccc4cccc(c34)C2=O)c1	2%	4	3%	-7%	4	-1%
COc1ccc(Nc2ccc3c(c2)=NC2(CCCCC2)[N+]=3[O-])cc1	?	-48*	-8%	4%	-16	-22%
CC(C)(C)C(=O)NC(Nc1cccc2cccnc12)C(Cl)(Cl)Cl (centres undefined)	-6%	-66*	0%	-2%	?	4%
Cc1oc2c(c1C(=O)c1ccccc1)C(=O)C(=O)c1ccccc1-2	13µM*	-78*	4%	-9%	-64*	23%
CC(C)(C)N1C(=O)[C@H]2[C@H]3[C@H](O)[C@H](O)C/C(=N/OCc4ccccc4)[C@@H]3CC[C@@H]2C1=O	nt	-2	nt	nt	nt	nt
CC1CC(=O)NN=C1c1ccc(NCC(C)(C)NCC(O)COc2cc(Cl)ccc2C#N)cc1 (centres undefined)	nt	nt	nt	nt	0	nt
